Hits are enriched below; roughly 7.2% of the tested compounds scored in any of these assays.
HCV inhibitor: blocks hepatitis C virus. Huh7.5.1 HCVcc-Cre infection, luciferase reporter, 44 h. Potency, µM (top dose mostly 41.8 µM), for inactives: top-dose activity change, negative = inhibition, hits mostly inhibitors. 3.4% of 340,000 active. AID 651820
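A cell-based infection assay in which seeded cells (1,000 per well) receive test compound after 4 h, are inoculated with HCVcc-Cre at approximately 0.5 moi, and are incubated 44 h before luminescence detection.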
MARV entry inh: inhibitors of Marburg virus binding or cell entry | Marburg virus pseudotyped entry inhibition, cell reporter | Potency, µM (titrated, usually from 37.8 µM), without a hit: at the top dose activity change, negative = inhibition, usual class: inhibitors | 1.8% of 300,000 active; calls by dose curve; tested in HEK293 cells
Lassa entry inh: Lassa virus entry inhibition. AID 540256. Potency, µM (highest dose often 37.9 µM), without a hit: at the highest dose activity change, negative = inhibition, usual class: inhibitors. 1.2% of 300,000 active. Lassa virus pseudotype entry inhibition, cell reporter; calls by dose curve; tested in HEK293 cells; further: nearly all actives have a fitted effect of over 50% in size
FMDV antiviral: blocks foot and mouth disease virus; Potency, µM (titrated, usually from 57.9 µM), for the others: at the highest dose activity change, negative = inhibition, actives largely listed as inhibitors; AID 1159524; 1.2% of 410,000 active; FMDV antiviral cell-based qHTS; calls by dose curve; tested in HEK293T cells; further: read-out not given here; nearly all actives have a fitted effect of over 45% in size
RE007 growth inh: less growth of the S. pombe RE007 Vpr strain | S. pombe RE007 Vpr strain, BacTiter-Glo ATP luminescence, 24 h | Potency, µM (highest dose often 92.2 µM), without a hit: at the top dose activity change, negative = less growth, usual class: inhibitors | 0.21% of 360,000 active | AID 651644; active means well fitted falling curve with a large enough effect; inconclusive means small, poorly fitted or top-dose-only effect; inactive means no such curve, though single readings can be large or run the other way; further: nearly all actives have a fitted effect of over 50% in size
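Fission yeast strain RE007, carrying one chromosomally integrated HIV-1 vpr copy, was seeded at OD 0.01 in PMG+AL medium with 23 nL pinned compound. After 24 h at 30 °C and 99% humidity, viability was read by BacTiter-Glo luminescence.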
Sm TGR inh: inhibitors of Schistosoma mansoni thioredoxin glutathione reductase. Q962Y6. purified TGR, DTNB reduction, TNB absorbance 405 nm. Potency, µM (series often up to 114 µM), inactives show top-dose activity change, negative = inhibition, most hits filed as inhibitors. 3% of 360,000 active. AID 485364; further: nearly all actives have a fitted effect of over 60% in size
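First, TGR (20 nM dispensed) and NADPH were mixed with compound. Second, a 15 min room-temperature incubation followed. Third, further NADPH and then DTNB were added to start the reaction. Finally, TNB absorbance was monitored kinetically.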
* hit, by the source's call; ? = inconclusive; · = not tested or not shown; ! = not confirmed by another sample; [ ] = dose if it differs, or a comment. Unless noted, the call rests on the fitted dose curve; in most records, active means well fitted curve in the direction sought with a large enough effect; inconclusive means small, poorly fitted or top-dose-only effect, or another doubt; inactive means no such curve, though single readings can be large; an effect the other way counts as inactive or inconclusive. On the % scale 0 is the no-effect control and ±100 the full control effect; potency means the concentration at half of the fitted maximal effect.

SMILES	HCV inhibitor	MARV entry inh	Lassa entry inh	FMDV antiviral	RE007 growth inh	Sm TGR inh
COc1cccc(OC)c1OCC(=O)Nc1ccc(S(=O)(=O)N2CCCC2)cc1	8.9µM*	·	·	25µM*	-14%	·
Cc1ccc(NC(=O)c2cc3c([nH]c2=O)CC(C)(C)CC3=O)c(C)c1	·	?	0%[46.1 µM]	47%	·	4%
COc1cc(C(C(=O)NC(C)(C)C)N(Cc2ccccc2)C(=O)c2cnccn2)cc(OC)c1OC (stereo unspecified)	23%	0%	-22%	-12%	3%	-1%
Cc1noc2ncnc(Sc3ccc(Cl)cc3)c12	?	?	-20%	?	?	?
Cc1nn(-c2ccccc2)c2c1C(O)n1c(nc3ccccc31)S2 (stereo unspecified)	11µM*	?	?	·	-5%	-5%
CC1CCc2[nH]c3ccc(C(=O)O)cc3c2C1 (stereo unspecified)	9%	·	·	4%	-4%	13%
CCCCn1c(NCc2ccccc2NS(=O)(=O)c2ccc(C)cc2)nc2ccccc21	?	11µM*	?	-12%	3%	14%
O=C1N/C(=C\c2ccc(O)cc2)C(=O)c2ccccc21	11µM*	?	?	?	-27%	?
O=C(Nc1ccc(F)cc1F)c1cc2c(=O)n3ccccc3nc2s1	·	10%[46.1 µM]	17%[46.1 µM]	14%	·	4%
O=C(CBr)N1CCc2ccccc2C(c2ccccc2)C1 (stereo unspecified)	13%	18%[46.1 µM]	6%	-1%	-1%	3.5µM*
COc1ccc(C(=O)c2ccccc2)c2c(O)ccc(C(=O)c3ccccc3)c12	2.5µM*	14µM*	?	13µM*	-9%	-8%
Fc1cccc(COc2ccccc2CNc2ccccc2)c1	?	?	1%	-12%	-5%	-4%
CCN(c1ccccc1)S(=O)(=O)c1c(-c2ccc(C)cc2)csc1C(=O)OC	·	·	?	-15%	·	1%
CCOc1ccc(C(=O)CN2CCN(S(=O)(=O)c3ccc(F)cc3)CC2)cc1	-15%	-23%	-10%	-23%	-21%	25µM*
Cc1ccc(C(C)C)cc1S(=O)(=O)NC1CC(C)(C)NC(C)(C)C1	-18%	13µM*	?	37%	-9%	-3%
Cc1cccc(/C=C2/Sc3ccc(C(=O)NCCN4CCCC4)cc3NC2=O)c1	?	·	·	-22%	4%	-11%
COc1ccc(-c2cc(C(F)(F)F)nc(N3CCCCC3)n2)cc1OC	-27%	?	?	-24%	8%	-2%
Cc1ccc(C(=O)N(CCN2CCCCC2)CC2CCCN(C3CCCC3)C2)s1 (stereo unspecified)	·	8.9µM*	?	22%	-8%	-28%
CCN1C(=O)C=CC1=O	·	28µM*!	7%	·	·	·
CCc1noc(C)c1C(=O)N1CCN(c2cccc(C)c2C)CC1	2%	-18%	?	?	91%	-3%
CS(=O)(=O)N1CCc2cc(C(=O)Nc3ccc(S(N)(=O)=O)cc3)ccc21	·	-16%[46.1 µM]	2%[46.1 µM]	-9%	·	-3%
COc1cccc(CNCCSc2nnnn2C)c1OCc1ccc(Cl)cc1	·	10µM*	-1%[46.1 µM]	0%	·	-18%
COc1ccc(S(=O)(=O)/N=C2/C=CC(=O)C(C)=C2C)cc1	13µM*	?	-9%	-10%	-4%	?
CC1=C(C(=O)OCc2ccccc2)C(c2ccccc2Br)NC(=O)N1 (stereo unspecified)	10µM*	?	?	28µM*	2%	4%
CCCCn1c(NCc2ccc3c(c2)OCO3)nc2ccccc21	?	?	?	3%	-7%	0%
Cc1nn(-c2ccc(N3CCOCC3)nn2)c(C)c1CCC(=O)NCc1ccc(Cl)cc1	·	·	-1%[46.1 µM]	7%	·	-7%
COc1ccccc1Oc1ncnc2sccc12	-4%	9%[46.1 µM]	?	-6%	16%	4%
Cc1cccc(COCC(Cc2ccccc2)N2CCN(C(=O)c3cccc(Cl)c3)CCC2=O)c1 (stereo unspecified)	?	-13%	5.2µM*	-7%	6%	-16%

From PubChem BioAssay
